PubChem BioAssay (NCATS)
The source made the active and inactive calls. No rule for the calls is given here.

These molecules were tested on HIV-1 nucleocapsid protein NCp7 (binding to TG oligonucleotide) (assay: HIV Nucleocapsid (AID 346;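 also: potency is for inhibitors that block NC binding and lower polarization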)). Conditions: HIV-1 NC / fluorescein-TGTGTGTG probe, fluorescence polarization.
Method in brief: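 HIV-1 NC (100 nM) binding to fluorescein-labelled ssDNA TG4xF (10 nM) in Hepes pH 7.5, 250mM NaCl, 1uM ZnCl2, TCEP and 2-mercaptoethanol; compounds pin-transferred, 1 hr room temperature, fluorescence polarization read on CCD imager.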
Potency is read from the fitted curve at half-maximal effect.

Row | SMILES | Potency
1 | COc1ccccc1-c1nc(NCCNC(C)=O)c2ccccc2n1 | > 20 µM (inactive)
2 | COc1ccc2[nH]cc(CCNc3ncnc4ccc(-c5c(C)noc5C)cc34)c2c1 | > 20 µM (inactive)
3 | O=S(=O)(c1ccccc1)N1CCC[C@@]2(CCN(c3ncccn3)C2)C1 | > 20 µM (inactive)
4 | COc1ccc(C(=O)N2CCC3(CCN(C(=O)Nc4cccc(C#N)c4)CC3)CC2)cc1 | > 20 µM (inactive)
5 | CCNc1ncc2nc(-c3ccc(Cl)cc3)c(=O)n(-c3ccccc3)c2n1 | 7.07 µM (active)
6 | Cn1cccc1C(=O)N1CCC2(CCCN(c3ccccc3)C2)CC1 | > 20 µM (inactive)
7 | CNc1ncnc2ccc(-c3ccc4c(c3)OCO4)cc12 | > 20 µM (inactive)
8 | COc1ccc2[nH]cc(CCNc3ncncc3-c3ccc(N(C)C)cc3)c2c1 | > 20 µM (inactive)
9 | COc1ncc2nc(-c3cccs3)c(=O)n(Cc3ccc(F)cc3)c2n1 | > 20 µM (inactive)
10 | Cc1cnc(CNc2nc(-c3ccoc3)nc3ccccc23)cn1 | > 20 µM (inactive)
11 | O=S(=O)(c1ccccc1)N1CCC2(CC1)CN(C(c1ccccc1)c1ccccc1)C2 | > 20 µM (inactive)
12 | COc1ccc(-c2nc3cnc(OC)nc3n(CCc3ccccc3)c2=O)cc1 | > 20 µM (inactive)
13 | O=C(Nc1ccccc1)N1CC2(CCN(S(=O)(=O)c3ccccc3)CC2)C1 | > 20 µM (inactive)
14 | N#Cc1ccc(CN2CC[C@@]3(CCCN(C(=O)c4cc(C(F)(F)F)cc(C(F)(F)F)c4)C3)C2)cc1 | > 20 µM (inactive)
15 | CN(C)C(=O)c1ccc(-c2ccc3ncnc(N4CCC(C(=O)O)CC4)c3c2)cc1 | > 20 µM (inactive)
16 | Cc1noc(C)c1C(=O)N1CCC[C@@]2(CCN(c3ccccc3)C2)C1 | > 20 µM (inactive)
17 | CC(=O)NCCNc1ncnc2ccc(-c3cccc(NS(C)(=O)=O)c3)cc12 | > 20 µM (inactive)
18 | COc1ncc2nc(-c3ccccc3)c(=O)n(C[C@H]3CCCO3)c2n1 | > 20 µM (inactive)
19 | COc1ccccc1-c1cc(NCc2cnc(C)cn2)ncn1 | > 20 µM (inactive)
20 | Cc1noc(C)c1C(=O)N1CCC2(CC1)CCN(c1ncccn1)CC2 | > 20 µM (inactive)

Row | SMILES | Potency
21 | O=c1c(-c2cc(F)cc(F)c2)nc2cnc(N3CCOCC3)nc2n1CCc1ccccc1 | > 20 µM (inactive)
22 | N#CCCn1c(=O)c(-c2cc(F)cc(F)c2)nc2cnc(Oc3ccccc3)nc21 | > 20 µM (inactive)
23 | O=C(c1ccncc1)N1CCC[C@@]2(CCN(C(c3ccccc3)c3ccccc3)C2)C1 | > 20 µM (inactive)
24 | COCCn1c(=O)c(CCc2ccccc2)nc2cnc(Oc3cccc(Cl)c3)nc21 | > 20 µM (inactive)
25 | N#CCCn1c(=O)c(-c2cccc(C#N)c2)nc2cnc(Oc3ccccc3)nc21 | > 20 µM (inactive)
26 | Cc1noc(C)c1-c1nc(NCc2cccnc2)c2ccccc2n1 | > 20 µM (inactive)
27 | COc1ccc(-c2nc3cnc(N4CCN(C)CC4)nc3n(CCC#N)c2=O)cc1 | > 20 µM (inactive)
28 | CNc1nc(-c2ccccc2Cl)nc2ccccc12 | > 20 µM (inactive)
29 | c1cncc(-c2ccc3ncnc(NCCN4CCOCC4)c3c2)c1 | > 20 µM (inactive)
30 | N#CCCn1c(=O)c(-c2cccs2)nc2cnc(N3CCOCC3)nc21 | 4.26 µM (active)
31 | COc1ccc(C(=O)N2CCC3(CC2)CCN(c2ncccn2)CC3)cc1 | > 20 µM (inactive)
32 | CNc1ncncc1-c1ccccc1C(F)(F)F | > 20 µM (inactive)
33 | COc1ccc(C(=O)N2CCC3(CC2)CN(c2ncccn2)C3)cc1 | > 20 µM (inactive)
34 | COc1ccccc1-c1cc(NCc2ccccc2)ncn1 | > 20 µM (inactive)
35 | CN(C)C(=O)c1ccc(-c2nc(N(C)Cc3ccco3)c3ccccc3n2)cc1 | > 20 µM (inactive)
36 | O=c1c(-c2ccccc2)nc2cnc(Oc3ccccc3)nc2n1C[C@H]1CCCO1 | > 20 µM (inactive)
37 | COc1cccc(Cn2c(=O)c(-c3cccc(C#N)c3)nc3cnc(OC)nc32)c1 | > 20 µM (inactive)
38 | c1ccc(CNc2ncncc2-c2ccc3c(c2)OCO3)cc1 | > 20 µM (inactive)
39 | CC(C)NC(=O)N1CC[C@@]2(CCCN(S(=O)(=O)c3ccccc3)C2)C1 | > 20 µM (inactive)
40 | O=C(c1cc(C(F)(F)F)cc(C(F)(F)F)c1)N1CCC2(CCCN(Cc3ccncc3)C2)CC1 | > 20 µM (inactive)
